Assay results from the supplement of paper PMC11732987, “Enantioselective OTUD7B fragment discovery through chemoproteomics screening and high-throughput optimisation” (Communications Chemistry, 2025).

Columns and labels:
Assay in all cases: log2 ratio of Biotin-Ahx-Ub-VS probe labelling (fragment/DMSO); higher = less target engagement (more negative = stronger competition), active = hit call of the paper (q ≤ 0.05, log2 ratio ≤ -1)
Conditions in all cases: compound concentration: 200 uM; treatment time: 3 h
USP42 = biological target: T1, USP42 (UniProt Q9H9J4)
T1 sequence (whole entry): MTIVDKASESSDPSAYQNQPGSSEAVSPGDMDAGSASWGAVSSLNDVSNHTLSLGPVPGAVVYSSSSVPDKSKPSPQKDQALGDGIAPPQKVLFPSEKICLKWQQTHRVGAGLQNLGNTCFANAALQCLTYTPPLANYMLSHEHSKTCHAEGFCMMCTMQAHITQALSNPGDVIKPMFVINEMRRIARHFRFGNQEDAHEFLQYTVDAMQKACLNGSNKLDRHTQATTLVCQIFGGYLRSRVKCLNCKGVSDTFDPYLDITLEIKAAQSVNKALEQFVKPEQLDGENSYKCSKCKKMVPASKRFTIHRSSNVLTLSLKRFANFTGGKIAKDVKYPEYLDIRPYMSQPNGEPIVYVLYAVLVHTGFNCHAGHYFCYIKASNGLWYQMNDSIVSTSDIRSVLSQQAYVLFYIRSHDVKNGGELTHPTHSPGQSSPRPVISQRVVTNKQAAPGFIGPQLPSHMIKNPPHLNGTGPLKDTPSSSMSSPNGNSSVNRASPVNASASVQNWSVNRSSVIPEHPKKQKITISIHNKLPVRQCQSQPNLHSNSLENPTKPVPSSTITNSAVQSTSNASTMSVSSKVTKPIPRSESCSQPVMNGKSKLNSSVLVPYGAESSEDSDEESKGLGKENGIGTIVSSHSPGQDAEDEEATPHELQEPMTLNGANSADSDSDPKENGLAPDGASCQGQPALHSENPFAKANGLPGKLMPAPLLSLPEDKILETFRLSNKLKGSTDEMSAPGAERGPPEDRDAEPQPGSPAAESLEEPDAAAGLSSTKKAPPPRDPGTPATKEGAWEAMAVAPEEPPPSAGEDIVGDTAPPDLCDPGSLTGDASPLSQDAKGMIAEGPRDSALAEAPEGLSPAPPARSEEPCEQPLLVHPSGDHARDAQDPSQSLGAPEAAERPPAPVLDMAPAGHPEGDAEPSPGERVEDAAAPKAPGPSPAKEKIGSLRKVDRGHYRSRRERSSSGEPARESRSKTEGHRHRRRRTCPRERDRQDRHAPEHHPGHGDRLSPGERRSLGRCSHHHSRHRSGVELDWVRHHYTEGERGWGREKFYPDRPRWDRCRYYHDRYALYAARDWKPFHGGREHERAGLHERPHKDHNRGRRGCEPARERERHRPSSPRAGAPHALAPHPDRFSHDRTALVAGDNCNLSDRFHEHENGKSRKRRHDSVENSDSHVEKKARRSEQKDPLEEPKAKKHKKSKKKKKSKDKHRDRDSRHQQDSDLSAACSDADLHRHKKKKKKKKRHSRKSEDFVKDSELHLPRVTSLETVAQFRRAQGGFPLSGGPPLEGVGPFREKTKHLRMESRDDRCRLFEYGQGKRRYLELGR
Summary of the method: (§1)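 Average log2 ratios of fragment over vehicle were obtained by unpaired t-test from global-median-normalised Spectronaut label-free quantities. Proteins with ≥2 unique peptides were included. HEK293T lysate (495 µg per sample) was treated in triplicate with fragment at 200 µM or vehicle for 3 h, then with Biotin-Ahx-Ub-VS at 0.5 µM final for 1 h, and labelled DUBs were NeutrAvidin-enriched and run by diaPASEF LC-MS/MS.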

USP46 = USP46 (UniProt P62068)
Summary of the method: as §1

USP47 = biological target: T2, USP47 (UniProt Q96K76)
T2 sequence (whole entry): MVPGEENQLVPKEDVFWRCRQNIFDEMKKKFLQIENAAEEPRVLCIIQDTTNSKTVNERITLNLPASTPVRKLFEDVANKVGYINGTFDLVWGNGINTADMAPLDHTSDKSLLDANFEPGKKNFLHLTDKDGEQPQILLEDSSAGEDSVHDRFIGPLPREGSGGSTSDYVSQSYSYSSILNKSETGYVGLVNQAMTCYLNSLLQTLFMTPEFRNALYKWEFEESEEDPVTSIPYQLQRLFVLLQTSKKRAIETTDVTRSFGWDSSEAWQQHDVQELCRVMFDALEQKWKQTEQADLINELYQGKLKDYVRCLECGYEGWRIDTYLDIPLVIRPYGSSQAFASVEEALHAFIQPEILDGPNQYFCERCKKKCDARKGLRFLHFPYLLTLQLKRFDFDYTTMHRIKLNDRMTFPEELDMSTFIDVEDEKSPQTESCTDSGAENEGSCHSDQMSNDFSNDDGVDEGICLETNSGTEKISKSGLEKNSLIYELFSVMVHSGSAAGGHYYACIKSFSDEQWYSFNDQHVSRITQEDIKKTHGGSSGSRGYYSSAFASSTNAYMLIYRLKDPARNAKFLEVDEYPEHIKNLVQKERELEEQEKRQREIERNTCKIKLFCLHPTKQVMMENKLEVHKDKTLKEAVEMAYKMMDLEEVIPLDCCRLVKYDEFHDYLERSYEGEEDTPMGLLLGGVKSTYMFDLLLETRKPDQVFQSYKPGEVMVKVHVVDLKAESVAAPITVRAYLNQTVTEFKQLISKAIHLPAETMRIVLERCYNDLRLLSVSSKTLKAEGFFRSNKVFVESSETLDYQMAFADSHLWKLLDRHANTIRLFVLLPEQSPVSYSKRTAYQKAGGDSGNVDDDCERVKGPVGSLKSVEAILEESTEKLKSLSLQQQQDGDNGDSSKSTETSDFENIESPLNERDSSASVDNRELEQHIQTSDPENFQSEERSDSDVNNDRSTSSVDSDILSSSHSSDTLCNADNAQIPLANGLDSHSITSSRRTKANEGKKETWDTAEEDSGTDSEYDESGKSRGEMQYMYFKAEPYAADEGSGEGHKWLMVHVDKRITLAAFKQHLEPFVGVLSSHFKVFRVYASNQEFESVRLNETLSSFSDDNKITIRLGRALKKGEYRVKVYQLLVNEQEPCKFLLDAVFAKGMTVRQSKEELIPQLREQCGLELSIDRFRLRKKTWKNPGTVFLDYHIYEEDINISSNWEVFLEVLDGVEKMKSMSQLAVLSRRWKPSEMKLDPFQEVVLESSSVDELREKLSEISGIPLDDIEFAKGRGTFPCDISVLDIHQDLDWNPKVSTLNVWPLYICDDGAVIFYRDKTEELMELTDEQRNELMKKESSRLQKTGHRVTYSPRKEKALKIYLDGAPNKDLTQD
Summary of the method: as §1

USP48 = biological target: T3, USP48 (UniProt Q86UV5)
T3 sequence (whole entry): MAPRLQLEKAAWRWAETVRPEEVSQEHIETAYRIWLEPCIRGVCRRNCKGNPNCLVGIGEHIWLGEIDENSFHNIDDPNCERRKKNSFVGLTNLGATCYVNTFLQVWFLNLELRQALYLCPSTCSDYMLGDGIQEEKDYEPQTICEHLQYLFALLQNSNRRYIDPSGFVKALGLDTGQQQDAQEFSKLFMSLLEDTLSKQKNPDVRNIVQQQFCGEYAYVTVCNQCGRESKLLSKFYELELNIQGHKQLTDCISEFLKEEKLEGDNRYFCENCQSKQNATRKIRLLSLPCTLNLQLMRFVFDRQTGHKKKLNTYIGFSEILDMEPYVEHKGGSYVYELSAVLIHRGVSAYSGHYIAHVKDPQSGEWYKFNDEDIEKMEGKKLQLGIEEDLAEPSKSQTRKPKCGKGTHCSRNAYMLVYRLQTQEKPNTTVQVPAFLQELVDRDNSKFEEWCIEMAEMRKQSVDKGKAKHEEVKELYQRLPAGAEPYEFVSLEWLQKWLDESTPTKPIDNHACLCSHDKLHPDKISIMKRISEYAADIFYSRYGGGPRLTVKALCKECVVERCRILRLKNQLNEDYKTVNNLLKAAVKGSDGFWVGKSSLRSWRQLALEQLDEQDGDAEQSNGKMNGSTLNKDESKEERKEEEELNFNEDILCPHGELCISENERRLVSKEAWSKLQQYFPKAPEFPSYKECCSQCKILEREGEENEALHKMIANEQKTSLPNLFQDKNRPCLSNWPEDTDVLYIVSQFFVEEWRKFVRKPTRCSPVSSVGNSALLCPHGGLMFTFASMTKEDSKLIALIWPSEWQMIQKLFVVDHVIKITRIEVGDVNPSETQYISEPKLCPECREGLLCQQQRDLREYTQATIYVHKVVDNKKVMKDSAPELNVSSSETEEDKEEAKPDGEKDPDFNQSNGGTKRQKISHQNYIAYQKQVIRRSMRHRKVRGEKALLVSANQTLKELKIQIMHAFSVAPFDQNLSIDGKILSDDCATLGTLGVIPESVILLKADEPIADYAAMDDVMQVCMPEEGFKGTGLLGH
Summary of the method: as §1

USP5 = biological target: T4, USP5 (UniProt P45974)
T4 sequence (whole entry): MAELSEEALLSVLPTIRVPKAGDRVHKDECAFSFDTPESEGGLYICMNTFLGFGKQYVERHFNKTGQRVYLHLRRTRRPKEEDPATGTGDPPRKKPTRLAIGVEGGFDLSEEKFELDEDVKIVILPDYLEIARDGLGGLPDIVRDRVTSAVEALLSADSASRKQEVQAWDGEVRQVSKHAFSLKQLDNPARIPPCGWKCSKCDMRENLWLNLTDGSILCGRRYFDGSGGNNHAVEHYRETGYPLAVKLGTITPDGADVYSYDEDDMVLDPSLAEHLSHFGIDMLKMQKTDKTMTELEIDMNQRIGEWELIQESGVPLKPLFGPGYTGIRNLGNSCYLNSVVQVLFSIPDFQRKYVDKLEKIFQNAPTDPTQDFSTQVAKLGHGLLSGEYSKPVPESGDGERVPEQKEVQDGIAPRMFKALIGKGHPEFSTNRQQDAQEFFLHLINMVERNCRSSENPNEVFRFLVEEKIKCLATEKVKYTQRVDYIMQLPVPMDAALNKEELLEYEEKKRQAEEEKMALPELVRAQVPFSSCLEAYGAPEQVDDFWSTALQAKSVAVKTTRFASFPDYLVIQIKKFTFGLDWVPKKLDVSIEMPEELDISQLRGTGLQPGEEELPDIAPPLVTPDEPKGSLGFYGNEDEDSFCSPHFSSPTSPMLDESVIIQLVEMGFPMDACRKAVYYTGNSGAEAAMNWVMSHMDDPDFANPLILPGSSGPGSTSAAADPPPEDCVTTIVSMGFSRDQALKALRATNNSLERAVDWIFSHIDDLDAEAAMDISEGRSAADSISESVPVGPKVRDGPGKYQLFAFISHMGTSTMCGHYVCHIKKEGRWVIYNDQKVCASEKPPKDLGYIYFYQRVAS
Summary of the method: as §1

USP54 = USP54 (UniProt Q70EL1)
Summary of the method: as §1

USP7 = USP7 (UniProt Q93009)
Summary of the method: as §1

USP8 = biological target: T5, USP8 (UniProt P40818)
T5 sequence (whole entry): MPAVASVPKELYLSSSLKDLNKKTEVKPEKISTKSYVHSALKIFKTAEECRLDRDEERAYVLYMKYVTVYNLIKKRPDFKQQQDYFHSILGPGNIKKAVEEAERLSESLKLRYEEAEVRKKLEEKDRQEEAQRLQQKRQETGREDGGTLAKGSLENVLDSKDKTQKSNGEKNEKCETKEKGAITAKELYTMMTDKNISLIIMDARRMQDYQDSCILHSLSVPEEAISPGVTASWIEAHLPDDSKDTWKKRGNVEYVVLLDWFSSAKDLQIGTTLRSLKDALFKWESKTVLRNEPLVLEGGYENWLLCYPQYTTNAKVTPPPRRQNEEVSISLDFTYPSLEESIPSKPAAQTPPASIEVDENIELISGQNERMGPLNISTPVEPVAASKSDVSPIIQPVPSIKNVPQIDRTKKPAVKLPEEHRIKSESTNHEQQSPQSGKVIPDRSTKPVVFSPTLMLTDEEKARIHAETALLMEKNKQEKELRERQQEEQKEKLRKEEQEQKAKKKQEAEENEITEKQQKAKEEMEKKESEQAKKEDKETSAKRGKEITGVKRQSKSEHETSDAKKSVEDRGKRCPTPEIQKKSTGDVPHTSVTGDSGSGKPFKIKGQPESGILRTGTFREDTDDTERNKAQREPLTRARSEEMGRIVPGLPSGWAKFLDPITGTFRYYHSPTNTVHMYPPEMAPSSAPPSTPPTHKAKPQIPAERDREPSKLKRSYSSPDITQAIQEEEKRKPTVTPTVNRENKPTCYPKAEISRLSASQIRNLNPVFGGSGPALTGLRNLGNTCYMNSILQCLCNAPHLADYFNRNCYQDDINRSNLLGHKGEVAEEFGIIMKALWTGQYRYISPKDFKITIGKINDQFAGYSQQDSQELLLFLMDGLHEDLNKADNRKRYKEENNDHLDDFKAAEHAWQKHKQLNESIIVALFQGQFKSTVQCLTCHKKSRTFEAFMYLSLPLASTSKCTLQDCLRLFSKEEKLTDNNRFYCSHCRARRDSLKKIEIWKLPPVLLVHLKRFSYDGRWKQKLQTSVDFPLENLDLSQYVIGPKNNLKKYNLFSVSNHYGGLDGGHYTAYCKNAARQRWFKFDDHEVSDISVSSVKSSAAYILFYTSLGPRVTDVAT
Summary of the method: as §1

USP9X = USP9X (UniProt Q93008)
Summary of the method: as §1

UniProt O00487 = biological target: UniProt O00487
Summary of the method: as §1

Measured: log2 ratio of Biotin-Ahx-Ub-VS probe labelling

Chain of USP7 (Q93009 whole entry, looked up): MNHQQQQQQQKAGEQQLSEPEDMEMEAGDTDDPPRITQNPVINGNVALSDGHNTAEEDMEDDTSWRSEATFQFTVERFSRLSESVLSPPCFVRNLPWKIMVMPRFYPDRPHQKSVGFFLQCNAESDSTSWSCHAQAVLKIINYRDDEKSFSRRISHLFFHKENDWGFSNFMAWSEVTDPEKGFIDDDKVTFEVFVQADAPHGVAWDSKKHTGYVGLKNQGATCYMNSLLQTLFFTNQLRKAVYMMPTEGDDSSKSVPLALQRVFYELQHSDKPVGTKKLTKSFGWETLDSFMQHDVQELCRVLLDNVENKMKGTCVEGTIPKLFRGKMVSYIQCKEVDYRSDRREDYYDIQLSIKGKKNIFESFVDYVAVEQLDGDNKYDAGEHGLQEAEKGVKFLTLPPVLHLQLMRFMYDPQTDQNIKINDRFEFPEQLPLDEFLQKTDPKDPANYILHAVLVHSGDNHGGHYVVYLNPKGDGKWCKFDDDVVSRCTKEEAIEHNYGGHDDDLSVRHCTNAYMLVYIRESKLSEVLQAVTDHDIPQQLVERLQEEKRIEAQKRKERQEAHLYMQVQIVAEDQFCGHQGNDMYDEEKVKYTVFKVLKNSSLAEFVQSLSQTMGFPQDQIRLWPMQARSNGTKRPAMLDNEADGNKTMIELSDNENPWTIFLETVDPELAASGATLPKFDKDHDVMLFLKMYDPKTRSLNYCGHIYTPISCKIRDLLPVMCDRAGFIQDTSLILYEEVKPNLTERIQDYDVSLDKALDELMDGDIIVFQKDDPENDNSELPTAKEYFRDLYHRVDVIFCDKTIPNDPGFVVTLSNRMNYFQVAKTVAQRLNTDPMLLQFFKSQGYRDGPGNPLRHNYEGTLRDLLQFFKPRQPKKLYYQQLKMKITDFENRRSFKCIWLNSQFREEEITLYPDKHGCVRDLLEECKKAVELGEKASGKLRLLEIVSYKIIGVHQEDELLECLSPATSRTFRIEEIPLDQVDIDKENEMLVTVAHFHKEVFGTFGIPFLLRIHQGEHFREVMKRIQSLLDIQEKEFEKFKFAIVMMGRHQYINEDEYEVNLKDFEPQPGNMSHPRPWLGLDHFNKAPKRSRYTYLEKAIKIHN
Chain of USP46 (P62068 whole entry): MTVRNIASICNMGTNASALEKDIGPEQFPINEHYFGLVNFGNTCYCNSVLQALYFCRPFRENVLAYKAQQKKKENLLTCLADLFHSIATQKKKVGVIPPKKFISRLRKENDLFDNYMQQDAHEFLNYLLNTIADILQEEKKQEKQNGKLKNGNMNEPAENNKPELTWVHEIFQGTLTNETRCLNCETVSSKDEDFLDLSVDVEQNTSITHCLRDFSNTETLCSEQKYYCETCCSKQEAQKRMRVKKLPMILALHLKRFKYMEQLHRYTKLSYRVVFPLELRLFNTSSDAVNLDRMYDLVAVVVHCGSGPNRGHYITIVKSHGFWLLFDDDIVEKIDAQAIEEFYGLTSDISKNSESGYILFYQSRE
Chain of UniProt O00487 (O00487 whole entry): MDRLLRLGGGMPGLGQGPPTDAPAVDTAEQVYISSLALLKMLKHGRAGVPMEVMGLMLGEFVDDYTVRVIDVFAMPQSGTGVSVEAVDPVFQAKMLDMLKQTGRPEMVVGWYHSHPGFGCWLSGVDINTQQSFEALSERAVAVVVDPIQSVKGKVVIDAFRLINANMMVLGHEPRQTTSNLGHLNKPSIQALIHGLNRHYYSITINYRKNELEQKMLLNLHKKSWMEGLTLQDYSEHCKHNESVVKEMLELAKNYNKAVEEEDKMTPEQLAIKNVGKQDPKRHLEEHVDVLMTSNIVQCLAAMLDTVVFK
Chain of USP9X (Q93008 whole entry): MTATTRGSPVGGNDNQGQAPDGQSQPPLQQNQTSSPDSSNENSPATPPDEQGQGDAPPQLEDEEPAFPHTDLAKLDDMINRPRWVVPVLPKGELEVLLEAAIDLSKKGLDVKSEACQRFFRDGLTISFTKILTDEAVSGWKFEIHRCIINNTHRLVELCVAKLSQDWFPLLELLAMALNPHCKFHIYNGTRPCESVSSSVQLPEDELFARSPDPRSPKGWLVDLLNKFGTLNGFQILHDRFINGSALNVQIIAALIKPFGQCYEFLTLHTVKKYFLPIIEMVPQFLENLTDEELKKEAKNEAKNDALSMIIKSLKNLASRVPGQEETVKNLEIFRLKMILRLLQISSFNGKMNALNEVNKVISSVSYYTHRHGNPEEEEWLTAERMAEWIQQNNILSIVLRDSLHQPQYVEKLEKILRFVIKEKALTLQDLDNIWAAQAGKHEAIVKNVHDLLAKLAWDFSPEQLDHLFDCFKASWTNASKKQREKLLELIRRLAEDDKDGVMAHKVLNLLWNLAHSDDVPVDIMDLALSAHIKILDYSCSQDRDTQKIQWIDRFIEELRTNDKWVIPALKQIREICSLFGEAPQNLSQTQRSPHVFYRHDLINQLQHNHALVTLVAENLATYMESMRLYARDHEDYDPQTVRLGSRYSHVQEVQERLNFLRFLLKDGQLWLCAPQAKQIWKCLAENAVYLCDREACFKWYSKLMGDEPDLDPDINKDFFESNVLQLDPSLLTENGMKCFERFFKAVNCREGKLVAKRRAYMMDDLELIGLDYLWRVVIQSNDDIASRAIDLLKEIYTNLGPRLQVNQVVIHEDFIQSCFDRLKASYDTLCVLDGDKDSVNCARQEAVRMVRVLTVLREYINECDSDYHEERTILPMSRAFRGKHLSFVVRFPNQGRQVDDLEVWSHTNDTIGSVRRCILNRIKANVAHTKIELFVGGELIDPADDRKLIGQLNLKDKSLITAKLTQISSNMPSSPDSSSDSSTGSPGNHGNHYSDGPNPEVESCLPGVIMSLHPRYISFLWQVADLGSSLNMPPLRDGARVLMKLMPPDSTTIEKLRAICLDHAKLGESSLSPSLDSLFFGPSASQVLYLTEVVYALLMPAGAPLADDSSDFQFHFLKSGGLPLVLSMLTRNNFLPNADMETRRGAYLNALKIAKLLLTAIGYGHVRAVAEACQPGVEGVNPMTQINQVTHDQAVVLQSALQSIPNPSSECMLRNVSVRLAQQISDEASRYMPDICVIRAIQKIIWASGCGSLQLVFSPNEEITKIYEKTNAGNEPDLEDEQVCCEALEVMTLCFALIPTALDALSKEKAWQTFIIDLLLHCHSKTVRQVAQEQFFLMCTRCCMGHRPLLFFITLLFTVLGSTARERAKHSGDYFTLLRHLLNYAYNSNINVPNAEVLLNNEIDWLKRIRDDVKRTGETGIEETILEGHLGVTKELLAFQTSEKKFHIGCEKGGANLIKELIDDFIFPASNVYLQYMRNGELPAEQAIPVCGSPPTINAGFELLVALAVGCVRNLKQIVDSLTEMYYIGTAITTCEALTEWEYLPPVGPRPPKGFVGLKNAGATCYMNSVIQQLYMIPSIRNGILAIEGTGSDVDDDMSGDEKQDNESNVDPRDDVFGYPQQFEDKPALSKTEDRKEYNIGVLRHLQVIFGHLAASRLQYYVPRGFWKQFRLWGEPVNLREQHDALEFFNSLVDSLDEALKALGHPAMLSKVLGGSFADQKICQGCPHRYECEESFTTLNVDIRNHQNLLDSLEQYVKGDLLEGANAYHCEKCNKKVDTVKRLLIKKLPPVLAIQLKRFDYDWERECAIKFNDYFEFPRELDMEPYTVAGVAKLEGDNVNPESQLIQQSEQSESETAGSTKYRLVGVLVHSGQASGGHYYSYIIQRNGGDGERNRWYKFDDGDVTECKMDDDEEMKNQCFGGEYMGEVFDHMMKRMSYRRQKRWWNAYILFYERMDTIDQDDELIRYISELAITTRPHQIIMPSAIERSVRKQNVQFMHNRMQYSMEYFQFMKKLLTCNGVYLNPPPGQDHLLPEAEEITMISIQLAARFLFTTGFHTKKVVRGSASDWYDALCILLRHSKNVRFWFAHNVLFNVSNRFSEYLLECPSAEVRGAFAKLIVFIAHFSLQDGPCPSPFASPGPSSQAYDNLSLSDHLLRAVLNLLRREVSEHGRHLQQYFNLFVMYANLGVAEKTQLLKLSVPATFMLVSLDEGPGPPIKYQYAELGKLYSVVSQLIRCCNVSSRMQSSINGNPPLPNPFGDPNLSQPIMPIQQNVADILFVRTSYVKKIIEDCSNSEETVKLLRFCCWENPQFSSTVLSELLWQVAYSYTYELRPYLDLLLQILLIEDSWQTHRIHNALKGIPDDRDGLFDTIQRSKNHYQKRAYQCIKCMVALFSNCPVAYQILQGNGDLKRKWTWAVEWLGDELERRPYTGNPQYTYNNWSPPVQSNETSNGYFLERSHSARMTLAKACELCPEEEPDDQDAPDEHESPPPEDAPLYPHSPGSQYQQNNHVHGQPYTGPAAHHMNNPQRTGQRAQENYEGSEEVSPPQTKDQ

O=C(CCl)NC1CCC(C(F)(F)F)CC1 (stereo not given)
inactive: USP42 0.589 | USP46 -0.0439 | USP47 -0.0726 | USP48 -0.174 | USP5 -0.36 | USP54 0.0395 | USP7 -0.303 | USP8 -0.0509 | USP9X -0.178 | UniProt O00487 -0.185
